# Where a name gives a salt, the structure may show the parent alone. ± gives the standard deviation of the averaged measurements.
# Columns and labels:
# DLD1 [1] = assay: cell viability (CellTiter-Glo) relative to plate median (fraction of plate median); higher = more viable cells; settings: 10 µM, treatment time 24 h
# How it was run: (§1)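 Colorectal cancer cell lines stably transduced with lentiviral TCF/Wnt firefly luciferase reporters (7TFP or TCF4/Wnt) were seeded in 384-well plates. 24 h later they received kinase inhibitor library compounds at a final 10 µM for 24 h. Parallel plates were read for firefly luciferase or CellTiterGlo luminescence on a Tecan F500 reader. Each well's signal was normalised to the plate median (webcellHTS2, additive, no log transformation), and the mean of two independent replicates is reported.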
# HCT116 [2] = assay: as above; settings: 10 µM; treatment time 24 h; reporter: TCF4/Wnt
# How it was run: as §1
# SW480 [3] = assay: as above; settings: 10 µM; treatment time 24 h; reporter: 7TFP
# How it was run: as §1
# DLD1 [4] = assay: TCF/Wnt firefly luciferase reporter signal relative to plate median (fraction of plate median); higher = higher Wnt reporter signal; settings: 10 µM, treatment time 24 h
# How it was run: as §1
# HCT116 [5] = assay: as above; settings: 10 µM; treatment time 24 h; reporter: TCF4/Wnt
# How it was run: as §1
# SW480 [6] = assay: as above; settings: 10 µM; treatment time 24 h; reporter: 7TFP
# How it was run: as §1
SMILES,cell viability (DLD1 [1]; reporter: 7TFP),cell viability (DLD1 [1]; reporter: TCF4/Wnt),cell viability (HCT116 [2]),cell viability (SW480 [3]),TCF/Wnt firefly luciferase reporter signal (DLD1 [4]; reporter: 7TFP),TCF/Wnt firefly luciferase reporter signal (DLD1 [4]; reporter: TCF4/Wnt),TCF/Wnt firefly luciferase reporter signal (HCT116 [5]),TCF/Wnt firefly luciferase reporter signal (SW480 [6])
O=C(Nc1c[nH]nc1-c1nc2ccc(CN3CCOCC3)cc2[nH]1)NC1CC1,0.842 ± 0.038,0.817 ± 0.022,0.566 ± 0.1,1.02 ± 0.14,0.865 ± 0.018,1.575 ± 0.0071,0.189 ± 0.0099,0.84 ± 0.052
COc1cc2nccc(Oc3ccc(NC(=O)NC4CC4)c(Cl)c3)c2cc1C(N)=O [E7080 (Lenvatinib)],1.07 ± 0.085,0.932 ± 0.069,1.06 ± 0.11,0.966 ± 0.062,1.44 ± 0.078,1.2 ± 0.05,1.31 ± 0.3,0.927 ± 0.34
CN(C)C1CCN(C(=O)c2ccc(NC(=O)Nc3ccc(-c4nc(N5CCOCC5)nc(N5CCOCC5)n4)cc3)cc2)CC1,1.1 ± 0.17,1.05 ± 0.081,0.649 ± 0.051,1.17 ± 0.05,0.947 ± 0.076,0.933 ± 0.073,0.611 ± 0.23,0.958 ± 0.1
O=C1NC(=O)/C(=C\c2ccc3nccnc3c2)S1,1 ± 0.038,1.04 ± 0.063,1.04 ± 0.042,0.854 ± 0.055,1.38 ± 0.05,1.48 ± 0.021,1.96 ± 0.18,1.3 ± 0.33
CN1CC[C@H](c2c(O)cc(O)c3c(=O)cc(-c4ccccc4Cl)oc23)[C@H](O)C1 [Flavopiridol hydrochloride],1.27 ± 0.2,1.24 ± 0.092,0.865 ± 0.29,1.36 ± 0.11,0.393 ± 0.14,0.227 ± 0.069,0.196 ± 0.047,0.869 ± 0.0099
"Cc1cc(Nc2cc(N3CCN(C)CC3)nc(Sc3ccc(NC(=O)C4CC4)cc3)n2)n[nH]1 [VX-680 (MK-0457, Tozasertib)]",1.12 ± 0.18,0.975 ± 0.078,1.02 ± 0.028,1.16 ± 0.021,0.773 ± 0.0014,0.776 ± 0.057,1.56 ± 0.13,1.11 ± 0.23
C=CC(=O)N1CCC[C@@H](n2nc(-c3ccc(Oc4ccccc4)cc3)c3c(N)ncnc32)C1,1.05 ± 0.077,1.115 ± 0.0071,1.36 ± 0.085,1.16 ± 0.064,0.557 ± 0.17,0.881 ± 0.35,1.33 ± 0.14,1.11 ± 0.042
Cc1[nH]c(/C=C2\C(=O)Nc3ccccc32)c(C)c1CCC(=O)O,0.941 ± 0.028,0.997 ± 0.061,1.08 ± 0.13,0.96 ± 0.044,1.93 ± 0.38,1.26 ± 0.41,1.4 ± 0.59,1.22 ± 0.16
COc1cc2c(Oc3ccc4[nH]c(C)cc4c3F)ncnc2cc1OCCCN1CCCC1 [Cediranib (AZD2171)],0.659 ± 0.18,0.769 ± 0.054,0.658 ± 0.02,0.893 ± 0.067,0.968 ± 0.51,0.801 ± 0.32,0.354 ± 0.15,0.699 ± 0.12
COc1ccc2c(Oc3ccc(NC(=O)c4c(C)n(CC(C)(C)O)n(-c5ccccc5)c4=O)nc3)ccnc2c1,1.15 ± 0.19,1.01 ± 0.016,1.12,0.921 ± 0.08,0.92 ± 0.35,0.99 ± 0.057,1.22 ± 0.078,1.05 ± 0.078
N#CCNC(=O)c1ccc(-c2ccnc(Nc3ccc(N4CCOCC4)cc3)n2)cc1,1.06 ± 0.014,1.12 ± 0.021,1.25 ± 0.078,1.09 ± 0.035,1.32 ± 0.26,1.16 ± 0.13,1.31 ± 0.25,0.923 ± 0.34
COc1cc2/c(=N/c3ccc(Br)cc3F)nc[nH]c2cc1OCC1CCN(C)CC1 [Vandetanib (Zactima)],0.921 ± 0.18,1.08 ± 0.057,1.14 ± 0.085,1.2 ± 0.035,0.9625 ± 0.0035,0.773 ± 0.093,0.916 ± 0.081,1.2 ± 0.092
Nc1ccc(C(=O)Nc2cccc(-c3nc(N4CCOCC4)c4oc5ncccc5c4n3)c2)cn1,0.832 ± 0.044,0.858 ± 0.025,0.819 ± 0.049,1.004 ± 0.0078,0.758 ± 0.033,0.654 ± 0.069,0.591 ± 0.2,0.827 ± 0.4
Cc1nc(N)sc1-c1ccnc(Nc2ccc(N3CCOCC3)cc2)n1,1.09 ± 0.14,1.09 ± 0.085,1.07 ± 0.064,1.06 ± 0.028,1.24 ± 0.23,1.23 ± 0.36,1.72 ± 0.2,0.774 ± 0.36
C#Cc1cccc(Nc2ncnc3cc(OCCOC)c(OCCOC)cc23)c1 [Erlotinib HCl],1.035 ± 0.0071,0.934 ± 0.034,1.14 ± 0.078,1 ± 0.013,0.888 ± 0.023,0.73 ± 0.0057,0.729 ± 0.4,0.868 ± 0.3
COc1cc2c(Nc3ccc(NC(=O)c4ccccc4)cc3)ncnc2cc1OCCCN1CCOCC1,0.8075 ± 0.005,0.872 ± 0.042,1.01 ± 0.041,1.11 ± 0.021,1.13 ± 0.085,1.19 ± 0.2,1.42 ± 0.23,1.43 ± 0.057
CC(=O)Nc1nc(C)c(-c2ccc(Cl)c(S(=O)(=O)NCCO)c2)s1,0.939 ± 0.13,0.947 ± 0.0014,0.974 ± 0.051,1.1,0.9 ± 0.037,1 ± 0.08,1.09 ± 0.085,0.944 ± 0.033

# Reference: the supplement of paper PMC6522484
